{"source": "paper PMC5540273", "about": "(PLoS ONE, 2017);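 further: KINOMEscan kinase panel screen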", "data": [{"system": "NLK", "details": "concentration: 1 μM, replicates: in singlicate; n = 1", "units": {"%Inh": "%"}, "values": [{"smiles": "NS(=O)(=O)c1cccc(-c2ccc3ncc(N4CCOCC4)nc3c2)c1", "note": "[GSK1535721]", "%Inh": 8}, {"smiles": "CN1c2ccc(CNc3ccc(F)cc3)cc2-c2c(cnn2C)S1(=O)=O", "%Inh": 0}, {"smiles": "Cc1cn2c(=O)cc(N3CCOCC3)nc2n1Cc1cccc(Cl)c1Cl", "note": "[GSK2334006]", "%Inh": 9}, {"smiles": "CC(C)(C)n1cnc2c(N)ncnc21", "note": "[SKF-97359]", "%Inh": 2}, {"smiles": "O=c1cc(N2CCOCC2)nc2n(Cc3cccc(F)c3)ccn12", "note": "[GSK2297430]", "%Inh": 0}, {"smiles": "O=C(c1ccc(-c2cc(-c3c[nH]nc3-c3ccccn3)ccn2)cc1)N1CCOCC1", "note": "[GW812171]", "%Inh": 0}, {"smiles": "COc1ccc(Nc2nccc(N3CCC(NC(=O)Nc4cccc(C(C)=O)c4)C3)n2)cc1", "note": "(centres unmarked) [GSK1379731]", "%Inh": 0}, {"smiles": "Cc1ccc(NC(=O)c2ccnc(N3CCN(C)CC3)c2)cc1-c1ccc(C(=O)NCC2CC2)cc1", "note": "[GW775604]", "%Inh": 0}, {"smiles": "Nc1nccc(-c2c(-c3ccc(F)cc3)ncn2C2CCN(CC(F)(F)F)CC2)n1", "note": "[SB-236560]", "%Inh": 60}, {"smiles": "Cc1nnc(-c2ccc3ncc(-c4ccc(S(C)=O)cc4)n3c2)o1", "note": "(centres unmarked)", "%Inh": 0}, {"smiles": "CN(C1=C(c2ccccc2)C(=O)NC1=O)c1ccccc1", "note": "[SB-334860]", "%Inh": 35}, {"smiles": "NCCNS(=O)(=O)c1ccc(-c2ccnc3[nH]ccc23)cc1", "note": "[GSK977617]", "%Inh": 0}, {"smiles": "CSc1ccc(-c2cc3ncnc(SCC(=O)O)c3s2)cc1", "%Inh": 26}, {"smiles": "O=C1Cc2cc(Nc3nc(NCc4cccc(S(=O)(=O)C(F)(F)F)c4)ncc3C(F)(F)F)ccc2N1", "%Inh": 4}, {"smiles": "Cc1ccc(C(=O)NCC(N)=O)cc1-n1c(C)cc(OCc2ccc(F)cc2F)c(Br)c1=O", "%Inh": 14}, {"smiles": "CN(C(=O)c1ccc(-c2cc(-c3c[nH]nc3-c3ccccn3)ccn2)cc1)C1CCOCC1", "note": "[GW810083]", "%Inh": 0}, {"smiles": "c1ccc(-c2cc(-c3c[nH]nc3-c3ccccn3)ccn2)cc1", "note": "[GW576604]", "%Inh": 44}, {"smiles": "COc1cc2c(cc1OC[C@@H](O)CO)ncc1c3ccc(C#N)cc3[nH]c21", "%Inh": 0}, {"smiles": "CCCCCc1nc2c(N)ncnc2n1CCCCC", "note": "[SKF-97255]", "%Inh": 0}, {"smiles": "Fc1ccc(-c2ncn(CCCN3CCOCC3)c2-c2cccnc2)cc1", "note": "[SB-211743]", "%Inh": 3}, {"smiles": "Cc1cccc(Cn2ccn3c(=O)cc(N4CCOCC4)nc23)c1", "note": "[GSK2297542]", "%Inh": 15}, {"smiles": "Fc1ccc(-c2nn3c(OCC(F)(F)F)cccc3c2-c2ccncc2)cc1", "note": "[GW514784]", "%Inh": 65}, {"smiles": "COc1cc2c(cc1OCCN1CCN(C)CC1)ncc1c3ccc(C#N)cc3[nH]c21", "%Inh": 0}, {"smiles": "COc1ccc(COc2cc(-n3cnc4ccccc43)sc2C(N)=O)cc1", "note": "[GSK1024304]", "%Inh": 0}, {"smiles": "O=C(NOCC1CC1)c1ccc(F)c(F)c1Nc1ccc(I)cc1Cl", "%Inh": 0}, {"smiles": "Cc1c2ccc(N(C)c3ccnc(Nc4cccc(S(N)(=O)=O)c4)n3)cc2nn1Cc1ccccc1.Cl.Cl", "note": "[GW787226]", "%Inh": 5}, {"smiles": "O=c1cc(N2CCOCC2)nc2n(Cc3cccc(C(F)(F)F)c3)ccn12", "note": "[GSK2297543]", "%Inh": 32}, {"smiles": "Cc1nnc(-c2ccc(C)c(-c3ccc(C(=O)Nc4ccc(NS(C)(=O)=O)cc4)cc3)c2)o1", "note": "[GW702865]", "%Inh": 0}, {"smiles": "O=C(NCCNc1ccnc(Nc2ccc(F)cc2)n1)c1cc2ccccc2s1", "note": "[GSK1379874]", "%Inh": 0}, {"smiles": "Cc1nnc(-c2ccc3occ(-c4ccc(C(C)O)cc4)c3c2)o1", "note": "(centres unmarked)", "%Inh": 2}, {"smiles": "CCn1cnc2c(N)ncnc21", "note": "[GW345098]", "%Inh": 37}, {"smiles": "N#Cc1c(N2CCOCC2)sc(-c2ccn[nH]2)c1-c1ccc(Cl)cc1", "%Inh": 0}, {"smiles": "Cl.Oc1cccc(Nc2ccnc3cc(-c4ccncc4)ccc23)c1", "note": "[GW494601]", "%Inh": 66}, {"smiles": "O=C(NCCNc1ccnc(Nc2ccc(F)cc2)n1)Nc1ccccc1F", "note": "[GSK1379880]", "%Inh": 28}]}, {"system": "T1, OSR1", "T1 construct": "gene OXSR1", "details": "concentration: 1 μM, replicates: in singlicate; n = 1", "units": {"%Inh": "%"}, "values": [{"smiles": "NS(=O)(=O)c1cccc(-c2ccc3ncc(N4CCOCC4)nc3c2)c1", "note": "[GSK1535721]", "%Inh": 0}, {"smiles": "CN1c2ccc(CNc3ccc(F)cc3)cc2-c2c(cnn2C)S1(=O)=O", "%Inh": 0}, {"smiles": "Cc1cn2c(=O)cc(N3CCOCC3)nc2n1Cc1cccc(Cl)c1Cl", "note": "[GSK2334006]", "%Inh": 1}, {"smiles": "CC(C)(C)n1cnc2c(N)ncnc21", "note": "[SKF-97359]", "%Inh": 0}, {"smiles": "O=c1cc(N2CCOCC2)nc2n(Cc3cccc(F)c3)ccn12", "note": "[GSK2297430]", "%Inh": 1}, {"smiles": "O=C(c1ccc(-c2cc(-c3c[nH]nc3-c3ccccn3)ccn2)cc1)N1CCOCC1", "note": "[GW812171]", "%Inh": 0}, {"smiles": "COc1ccc(Nc2nccc(N3CCC(NC(=O)Nc4cccc(C(C)=O)c4)C3)n2)cc1", "note": "(centres unmarked) [GSK1379731]", "%Inh": 16}, {"smiles": "Cc1ccc(NC(=O)c2ccnc(N3CCN(C)CC3)c2)cc1-c1ccc(C(=O)NCC2CC2)cc1", "note": "[GW775604]", "%Inh": 0}, {"smiles": "Nc1nccc(-c2c(-c3ccc(F)cc3)ncn2C2CCN(CC(F)(F)F)CC2)n1", "note": "[SB-236560]", "%Inh": 0}, {"smiles": "Cc1nnc(-c2ccc3ncc(-c4ccc(S(C)=O)cc4)n3c2)o1", "note": "(centres unmarked)", "%Inh": 9}, {"smiles": "CN(C1=C(c2ccccc2)C(=O)NC1=O)c1ccccc1", "note": "[SB-334860]", "%Inh": 4}, {"smiles": "CSc1ccc(-c2cc3ncnc(SCC(=O)O)c3s2)cc1", "%Inh": 0}, {"smiles": "O=C1Cc2cc(Nc3nc(NCc4cccc(S(=O)(=O)C(F)(F)F)c4)ncc3C(F)(F)F)ccc2N1", "%Inh": 4}, {"smiles": "Cc1ccc(C(=O)NCC(N)=O)cc1-n1c(C)cc(OCc2ccc(F)cc2F)c(Br)c1=O", "%Inh": 0}, {"smiles": "CN(C(=O)c1ccc(-c2cc(-c3c[nH]nc3-c3ccccn3)ccn2)cc1)C1CCOCC1", "note": "[GW810083]", "%Inh": 0}, {"smiles": "c1ccc(-c2cc(-c3c[nH]nc3-c3ccccn3)ccn2)cc1", "note": "[GW576604]", "%Inh": 0}, {"smiles": "COc1cc2c(cc1OC[C@@H](O)CO)ncc1c3ccc(C#N)cc3[nH]c21", "%Inh": 0}, {"smiles": "Cl.Cl.Cl.Fc1ccc(-c2ncn(C3CCNCC3)c2-c2ccnc(Nc3ccccc3)n2)cc1", "note": "[SB-238039]", "%Inh": 14}, {"smiles": "CCCCCc1nc2c(N)ncnc2n1CCCCC", "note": "[SKF-97255]", "%Inh": 0}, {"smiles": "Fc1ccc(-c2ncn(CCCN3CCOCC3)c2-c2cccnc2)cc1", "note": "[SB-211743]", "%Inh": 0}, {"smiles": "Cc1cccc(Cn2ccn3c(=O)cc(N4CCOCC4)nc23)c1", "note": "[GSK2297542]", "%Inh": 19}, {"smiles": "Fc1ccc(-c2nn3c(OCC(F)(F)F)cccc3c2-c2ccncc2)cc1", "note": "[GW514784]", "%Inh": 20}, {"smiles": "COc1cc2c(cc1OCCN1CCN(C)CC1)ncc1c3ccc(C#N)cc3[nH]c21", "%Inh": 0}, {"smiles": "COc1ccc(COc2cc(-n3cnc4ccccc43)sc2C(N)=O)cc1", "note": "[GSK1024304]", "%Inh": 14}, {"smiles": "O=C(NOCC1CC1)c1ccc(F)c(F)c1Nc1ccc(I)cc1Cl", "%Inh": 0}, {"smiles": "Cc1c2ccc(N(C)c3ccnc(Nc4cccc(S(N)(=O)=O)c4)n3)cc2nn1Cc1ccccc1.Cl.Cl", "note": "[GW787226]", "%Inh": 0}, {"smiles": "O=c1cc(N2CCOCC2)nc2n(Cc3cccc(C(F)(F)F)c3)ccn12", "note": "[GSK2297543]", "%Inh": 5}, {"smiles": "Cc1nnc(-c2ccc(C)c(-c3ccc(C(=O)Nc4ccc(NS(C)(=O)=O)cc4)cc3)c2)o1", "note": "[GW702865]", "%Inh": 0}, {"smiles": "O=C(NCCNc1ccnc(Nc2ccc(F)cc2)n1)c1cc2ccccc2s1", "note": "[GSK1379874]", "%Inh": 12}, {"smiles": "Cc1nnc(-c2ccc3occ(-c4ccc(C(C)O)cc4)c3c2)o1", "note": "(centres unmarked)", "%Inh": 25}, {"smiles": "CCn1cnc2c(N)ncnc21", "note": "[GW345098]", "%Inh": 0}, {"smiles": "N#Cc1c(N2CCOCC2)sc(-c2ccn[nH]2)c1-c1ccc(Cl)cc1", "%Inh": 0}, {"smiles": "Cl.Oc1cccc(Nc2ccnc3cc(-c4ccncc4)ccc23)c1", "note": "[GW494601]", "%Inh": 0}, {"smiles": "O=C(NCCNc1ccnc(Nc2ccc(F)cc2)n1)Nc1ccccc1F", "note": "[GSK1379880]", "%Inh": 20}]}]}
